# Source: ChEMBL document CHEMBL3988442, “University of Dundee, Small-Polar-MMV Screening Library” (2021)
# Biological target: T1, Methionyl-tRNA synthetase, putative (Leishmania donovani (strain BPK282A1)) (UniProt E9BF75)
# T1 sequence (whole entry): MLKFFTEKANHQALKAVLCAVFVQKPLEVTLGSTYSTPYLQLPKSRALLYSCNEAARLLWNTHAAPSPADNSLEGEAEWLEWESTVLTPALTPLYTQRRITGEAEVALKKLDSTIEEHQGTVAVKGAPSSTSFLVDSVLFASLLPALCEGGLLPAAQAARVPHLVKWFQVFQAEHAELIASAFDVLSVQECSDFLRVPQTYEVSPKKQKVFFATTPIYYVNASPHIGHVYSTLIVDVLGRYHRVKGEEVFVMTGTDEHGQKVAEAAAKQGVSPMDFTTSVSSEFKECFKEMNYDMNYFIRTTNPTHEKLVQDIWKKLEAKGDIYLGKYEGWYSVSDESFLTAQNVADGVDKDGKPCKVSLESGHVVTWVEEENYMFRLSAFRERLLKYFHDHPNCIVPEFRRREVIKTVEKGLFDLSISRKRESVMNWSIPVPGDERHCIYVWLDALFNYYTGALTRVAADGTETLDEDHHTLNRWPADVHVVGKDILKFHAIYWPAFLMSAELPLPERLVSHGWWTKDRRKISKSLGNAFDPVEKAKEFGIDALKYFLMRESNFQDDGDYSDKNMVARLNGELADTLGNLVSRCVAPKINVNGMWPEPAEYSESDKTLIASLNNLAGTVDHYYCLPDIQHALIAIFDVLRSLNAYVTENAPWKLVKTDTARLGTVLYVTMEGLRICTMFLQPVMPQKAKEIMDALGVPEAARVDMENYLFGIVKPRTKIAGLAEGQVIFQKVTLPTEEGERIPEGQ
# Experiment: Leishmania donovani Methionine tRNA synthetase (LdMetRS):v7. Dose response assay
# Format: functional
# Parameters: conc 80 nM, time 150 minutes
structure (smiles),measurement,setting,value
COCCNc1nc(CN2CCCC2)nc2sc3c(c12)CCCC3,PXC50,MAX_EFFECT 13.54166667,< 4
same,PXC50,MAX_EFFECT 14.03508772,< 4
O=C(NCC1(O)CCC(F)(F)CC1)c1cc(=O)c2cc(F)ccc2o1,PXC50,MAX_EFFECT 1.754385965,< 4
same,PXC50,MAX_EFFECT 9.021113244,< 4
Cc1ccc(-c2cc(C(F)(F)F)nc(N3CCOCC3)n2)s1,PXC50,MAX_EFFECT 10.18276762,< 4
same,PXC50,MAX_EFFECT 14.09921671,< 4
Nc1noc2ccc(-c3cnc4ccc(Cl)nn34)cc12,PXC50,MAX_EFFECT 1.526717557,< 4
same,PXC50,MAX_EFFECT 4.824561404,< 4
CCc1ccc(CN(C)Cc2nc(N)c3c(C)c(C)sc3n2)cc1,PXC50,MAX_EFFECT 28.57142857,< 4
same,PXC50,MAX_EFFECT 30.4,< 4
Fc1ccc(Nc2nc(-c3ccccn3)cs2)cc1,PXC50,MAX_EFFECT 22.79069767,< 4
same,PXC50,MAX_EFFECT 23.07692308,< 4
Cc1nc(N2CCN(c3ccccc3O)CC2)c2c3c(sc2n1)CCC3,PXC50,"BOTTOM -0.0879, HILLSLOPE 1.043556985, MAX_EFFECT 58.82352941, TOP 100.0",4.16
same,PXC50,"BOTTOM -4.305210646, HILLSLOPE 1.068745934, MAX_EFFECT 61.20218579, TOP 100.0",4.17
Cc1cc2c(N3CCCC3)nc(-c3cccnc3)nc2s1,PXC50,MAX_EFFECT 8.196721311,< 4
same,PXC50,MAX_EFFECT 10.16042781,< 4
Cn1ccnc1CN1CCC(F)(F)C2(CCN(c3cnccn3)C2)C1 (stereo not given),PXC50,MAX_EFFECT 2.816901408,< 4
same,PXC50,MAX_EFFECT 9.074074074,< 4
CCc1nc(NCCCC(=O)O)c2cc(CC)sc2n1,PXC50,MAX_EFFECT 11.55778894,< 4
same,PXC50,MAX_EFFECT 13.02211302,< 4
CS(=O)(=O)N1CCN(c2cnc3ncc(C(=O)NC4CCCC4)cn23)CC1,PXC50,MAX_EFFECT 3.624733475,< 4
same,PXC50,MAX_EFFECT 4.761904762,< 4
CS(=O)(=O)N1CCN(c2ccc3ccc(C(=O)NC4Cc5ccccc5C4)cn23)CC1,PXC50,"BOTTOM 1.298239116, HILLSLOPE 2.724135748, MAX_EFFECT 51.19617225, TOP 47.98570818",5.08
same,PXC50,"BOTTOM 7.56395186, HILLSLOPE 1.844448201, MAX_EFFECT 55.57586837, TOP 59.35407924",4.75
Nc1nc(CSc2nnc[nH]2)nc2sc3c(c12)CCCC3,PXC50,MAX_EFFECT 21.33333333,< 4
same,PXC50,MAX_EFFECT 26.98412698,< 4
Cc1nc(NCc2cccnc2)c2c3c(sc2n1)CCC3,PXC50,MAX_EFFECT 6.361323155,< 4
same,PXC50,MAX_EFFECT 13.85390428,< 4
CCCNc1nc(-c2ccc(C)cc2)cc(C(F)(F)F)n1,PXC50,MAX_EFFECT 6.21761658,< 4
same,PXC50,MAX_EFFECT 10.10638298,< 4
Cc1nc(N2CCNC(=O)C2)c2c(CC(C)C)csc2n1,PXC50,MAX_EFFECT 4.371584699,< 4
same,PXC50,MAX_EFFECT 6.951871658,< 4
O=C(c1c[nH]cn1)N1CCC(F)(F)C2(CCN(c3cnccn3)C2)C1 (stereo not given),PXC50,MAX_EFFECT 1.584507042,< 4
same,PXC50,MAX_EFFECT 3.800475059,< 4
Cc1nc(NCCCS(N)(=O)=O)c2c(-c3cccs3)csc2n1,PXC50,MAX_EFFECT 6.297229219,< 4
same,PXC50,MAX_EFFECT 6.870229008,< 4
N[C@H](COc1cccc(F)c1Oc1ccc(Cl)cc1)CC1CCCCC1,PXC50,"BOTTOM 8.516712257, HILLSLOPE 1.897669447, MAX_EFFECT 94.20289855, TOP 100.0",4.49
same,PXC50,"BOTTOM 8.547488971, HILLSLOPE 2.365761437, MAX_EFFECT 99.14712154, TOP 101.5267465",4.51
Cc1cc2ccc(N3CCN(S(C)(=O)=O)CC3)n2cc1C(=O)NC1CCCC1,PXC50,MAX_EFFECT 43.22916667,< 4
same,PXC50,MAX_EFFECT 44.29824561,< 4
Nc1noc2ccc(-c3cnc4ccc(NCCN5CCS(=O)(=O)CC5)nn34)cc12,PXC50,MAX_EFFECT 6.106870229,< 4
same,PXC50,MAX_EFFECT 10.52631579,< 4
Cc1sc2nc(CN3CCOCC3)nc(NCC3CCCO3)c2c1C (stereo not given),PXC50,MAX_EFFECT 9.836065574,< 4
same,PXC50,MAX_EFFECT 10.69518717,< 4
Cc1nc(N(C)CC(=O)N(C)C)c2c3c(sc2n1)CCC3,PXC50,MAX_EFFECT 0.0,< 4
same,PXC50,MAX_EFFECT 1.058201058,< 4
COCc1nc(N(C)CC(=O)N(C)C)c2c(-c3ccccc3)csc2n1,PXC50,MAX_EFFECT 3.778337531,< 4
same,PXC50,MAX_EFFECT 3.816793893,< 4
Cc1cc(C)n(-c2nc(NCC(C)(C)O)c3c4c(sc3n2)CCCC4)n1,PXC50,MAX_EFFECT 11.97916667,< 4
same,PXC50,MAX_EFFECT 40.35087719,< 4
Cc1ccc(-c2ncc(CNc3cnccc3CO)s2)cc1,PXC50,MAX_EFFECT 7.042253521,< 4
same,PXC50,MAX_EFFECT 10.18518519,< 4
COCCNC(=O)c1ccc2ccc(N(C)CC3CC3)n2c1,PXC50,MAX_EFFECT 29.93197279,< 4
same,PXC50,MAX_EFFECT 41.12149533,< 4
COCCNc1nc(-c2cccnc2)nc2sc(C)c(C)c12,PXC50,"BOTTOM 0.74162584, HILLSLOPE 1.235225767, MAX_EFFECT 62.1761658, TOP 100.0",4.17
same,PXC50,"BOTTOM 1.893882354, HILLSLOPE 1.640156685, MAX_EFFECT 57.9787234, TOP 75.89886764",4.31
Cc1nc(O)cc(C2CCN(c3nc(C)nc4sccc34)CC2)n1,PXC50,MAX_EFFECT 2.659574468,< 4
same,PXC50,MAX_EFFECT 5.699481865,< 4
CCN(CC)c1ccc2ccc(C(=O)NC3CCCC3)cn12,PXC50,MAX_EFFECT 33.58778626,< 4
same,PXC50,MAX_EFFECT 39.03508772,< 4
Cc1ncc(CNc2cnccc2CO)s1,PXC50,MAX_EFFECT 4.225352113,< 4
same,PXC50,MAX_EFFECT 9.814814815,< 4
O=C1CN(c2nc(-c3cccs3)nc3sc4c(c23)CCCC4)CCN1,PXC50,MAX_EFFECT 29.33333333,< 4
same,PXC50,MAX_EFFECT 31.74603175,< 4
Cc1nc(NCCCO)c2c(-c3cccs3)csc2n1,PXC50,MAX_EFFECT 5.852417303,< 4
same,PXC50,MAX_EFFECT 7.808564232,< 4
Clc1cc(Cl)c2c(c1)NCCC2,PXC50,MAX_EFFECT 10.1511879,< 3
same,PXC50,MAX_EFFECT 15.01901141,< 3
CCc1cc2c(NCCCN(C)C)nc(-c3ccccc3)nc2s1,PXC50,MAX_EFFECT 10.07371007,< 4
same,PXC50,MAX_EFFECT 10.55276382,< 4
